This is part of a sample that, as a whole, favours compounds with a hit. Of some 83,000 tested, about 20% had one in any assay.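 Cells were grown in 96-well plates and exposed to the test compound at a single concentration for 48 hours; results are reported as percent growth, with values below 10 considered active.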 Active and inactive are the calls of the source.
Key:
Assay in all cases: NCI-60 one-dose screen, 48 h (100 = growth as untreated, 0 = no growth, -100 = all killed)
Conditions in all cases: 10 µM unless noted
HCT-15 colon = system: HCT-15 colon
HT29 colon = system: HT29 colon
SNB-75 CNS = system: SNB-75 CNS
SNB-19 CNS = system: SNB-19 CNS
U251 CNS = system: U251 CNS
SK-MEL-5 melanoma = system: SK-MEL-5 melanoma
UACC-62 melanoma = system: UACC-62 melanoma
LOX IMVI melanoma = system: LOX IMVI melanoma
SK-MEL-28 melanoma = system: SK-MEL-28 melanoma
PC-3 prostate = system: PC-3 prostate

Measured: growth

CNc1nc(S(=O)c2ccc(C#N)cc2)nc2ccccc12 (stereo unspecified)
inactive: HCT-15 colon 81% | HT29 colon 81.8% | SNB-75 CNS 60.5% | SNB-19 CNS 90.8% | U251 CNS 83.1% | SK-MEL-5 melanoma 83.6% | UACC-62 melanoma 81% | LOX IMVI melanoma 76.5% | SK-MEL-28 melanoma 94.4%

O=C(Cn1c2c(c3ccccc31)CCCC2)Nc1ccc(-c2nc3ccccc3s2)cc1
inactive: HCT-15 colon 101% | HT29 colon 107% | SNB-75 CNS 106% | SNB-19 CNS 100% | U251 CNS 96.9% | SK-MEL-5 melanoma 93.6% | UACC-62 melanoma 90.1% | LOX IMVI melanoma 79.9% | SK-MEL-28 melanoma 103%

Oc1c(Cl)cc(Cl)c2ccc(Cn3cc(-c4ccc(C(F)(F)F)cc4)nn3)nc12
inactive: HCT-15 colon 31.3% | HT29 colon 74.2% | SNB-75 CNS 74.1% | SNB-19 CNS 93.3% | U251 CNS 99.8% | SK-MEL-5 melanoma 98.8% | UACC-62 melanoma 73.9% | SK-MEL-28 melanoma 51.2%
active: LOX IMVI melanoma 9.23%

CCCCCCC1(C)NCCO1 (stereo unspecified)
inactive: HCT-15 colon 103% | HT29 colon 106% | SNB-75 CNS 97% | SNB-19 CNS 94.9% | U251 CNS 92.4% | SK-MEL-5 melanoma 112% | UACC-62 melanoma 86.7% | SK-MEL-28 melanoma 110%

COC(=O)c1c2c(c(C)[n+]([O-])c1C)C(=O)C(NCc1ccc(Cl)cc1)=CC2=O
inactive: HCT-15 colon 39.6% | SNB-75 CNS 131% | SNB-19 CNS 84.4% | U251 CNS 57.2% | SK-MEL-5 melanoma 29.9% | LOX IMVI melanoma 45.8% | SK-MEL-28 melanoma 95.7%
active: HT29 colon 9.34% | UACC-62 melanoma 6.15%

C=CCc1c(O)c(C(=O)/C=C/c2ccc(Cl)cc2)c(OC)c2ccoc12
inactive: HCT-15 colon 41.3% | HT29 colon 36.6% | SNB-75 CNS 80.1% | SNB-19 CNS 63.2% | U251 CNS 37.7% | SK-MEL-5 melanoma 52.6% | UACC-62 melanoma 48.1% | LOX IMVI melanoma 34.8% | SK-MEL-28 melanoma 63.5%

COC(=O)/C(CCC=C(C)C)=C1\[C@@H](OC(C)=O)C[C@@]2(C)[C@H]1C[C@@H](O)[C@H]1[C@@]3(C)CC[C@H](NCCN)[C@@H](C)[C@@H]3CC[C@@]12C
inactive: HCT-15 colon 55% | HT29 colon 33.5% | SNB-75 CNS 73% | SNB-19 CNS 95.1% | U251 CNS 69.1% | SK-MEL-5 melanoma 88.3% | UACC-62 melanoma 89.5% | LOX IMVI melanoma 84.5% | SK-MEL-28 melanoma 89.2%

CCOC(=O)/C=C1\S/C(=N\Nc2cc(=O)[nH]c3ccc(Cl)cc23)N(c2ccccc2)C1=O
inactive: HCT-15 colon 74.5% | HT29 colon 102% | SNB-75 CNS 87.5% | SNB-19 CNS 90.6% | U251 CNS 89.9% | SK-MEL-5 melanoma 98.9% | UACC-62 melanoma 89.4% | LOX IMVI melanoma 84.4% | SK-MEL-28 melanoma 101%

N#Cc1nc(-c2ccccc2)oc1S(=O)(=O)N1CCOCC1
inactive: HT29 colon 99.5% | SNB-75 CNS 94.4% | SNB-19 CNS 91.7% | U251 CNS 93.7% | SK-MEL-5 melanoma 91.6% | UACC-62 melanoma 91% | LOX IMVI melanoma 68.2% | SK-MEL-28 melanoma 106%
active: HCT-15 colon -15.4%

Cc1cnc(C(=O)NNc2nc3sc4c(c3c(=O)n2C)C(C)CCC4)cn1 (stereo unspecified)
active: HT29 colon -2.88% | SNB-75 CNS 1.63% | SNB-19 CNS -14.8% | U251 CNS -33.3% | PC-3 prostate 8.78% | SK-MEL-5 melanoma -53.8% | UACC-62 melanoma -20.8% | SK-MEL-28 melanoma 8.43%
inactive: HCT-15 colon 15.9%

C=CC(=O)NCc1ccc(Nc2nccc(-c3ccc(N4CCCC4)c(C#N)c3)n2)cc1
active: HT29 colon 7.08%
inactive: HCT-15 colon 19.7% | SNB-75 CNS 20.3% | SNB-19 CNS 58.6% | U251 CNS 38.1% | SK-MEL-5 melanoma 35.7% | UACC-62 melanoma 33.8% | LOX IMVI melanoma 47.2% | SK-MEL-28 melanoma 45.5%

Clc1ccc(Nc2nnc(COc3ccccc3)c3ccccc23)cc1
inactive: SNB-75 CNS 13.1% | SNB-19 CNS 22%
active: HCT-15 colon 4.45% | HT29 colon 1.32% | U251 CNS -12.7% | SK-MEL-5 melanoma -96.1% | UACC-62 melanoma -27.7% | LOX IMVI melanoma -62% | SK-MEL-28 melanoma 4.73%

O=C(Nc1cccnc1Nc1ccc(F)cc1)c1cn(Cc2cccc(Oc3ccccc3)c2)nn1
inactive: HCT-15 colon 43.4% | HT29 colon 53.1% | SNB-75 CNS 65.6% | SNB-19 CNS 67.8% | U251 CNS 51.4% | SK-MEL-5 melanoma 39.3% | UACC-62 melanoma 44.8% | LOX IMVI melanoma 48.5% | SK-MEL-28 melanoma 68.7%

Source: PubChem BioAssay (NCI)
